# Source: PubChem
# Hits are enriched below; roughly 5.7% of the tested compounds scored in any of these assays.
# DAX1 inh-1 = DAX1 (NR0B1) inhibitors on StAR promoter, primary screen, cell-based, luminescence, SF-1 (NR5A1), full-length DAX-1. hit rate 1.1% among 370,000. HEK293T StAR-luciferase reporter, SF-1/DAX-1 repression relief. inhibition, % at 6.8 µM;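 active means inhibition above the mean over all tested compounds plus 3 SD, cut at about 3.6% in these data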;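 further: 0% = DAX-1 cells with DMSO and 100% = cells lacking DAX-1 with DMSO; higher inhibition means more luminescence from relief of DAX-1 repression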
# hcDAF-12 act = H. contortus DAF-12 nuclear receptor activators, primary screen, cell-based, luminescence, HEK293, lit1-tk-luc reporter. AID 652067, 2013. HEK293 hcDAF-12 lit1-tk-luc reporter; 0% DMSO, 100% Δ7-dafachronic acid. activation, % at 6.8 µM. hit rate 1.4% among 370,000;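 active means activation above the mean of all tested compounds plus 3 SD, cut at about 5.5% in these data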;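 further: 100% = response to 3 µM Δ7-dafachronic acid high control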
# DAX1 inh-2 = DAX1 (NR0B1) inhibitors, primary screen, cell-based, HEK293, Gal4-DAX1, luciferase luminescence. inhibition, % at 6.75 µM. Nuclear receptor subfamily 0 group B member 1 (Homo sapiens), P51843. HEK293 Gal4-DAX1 luciferase reporter. hit rate 0.99% among 340,000. AID 504766, 2011;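 active means inhibition above the mean over all tested compounds plus 3 SD, cut at about 4.2% in these data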;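 further: 0% = DAX1-transfected cells with DMSO and 100% = empty-vector control cells with DMSO; inhibition shows as a rise in luminescence from relieved DAX1 repression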
# Target sequence (P51843 207-470 limits assumed): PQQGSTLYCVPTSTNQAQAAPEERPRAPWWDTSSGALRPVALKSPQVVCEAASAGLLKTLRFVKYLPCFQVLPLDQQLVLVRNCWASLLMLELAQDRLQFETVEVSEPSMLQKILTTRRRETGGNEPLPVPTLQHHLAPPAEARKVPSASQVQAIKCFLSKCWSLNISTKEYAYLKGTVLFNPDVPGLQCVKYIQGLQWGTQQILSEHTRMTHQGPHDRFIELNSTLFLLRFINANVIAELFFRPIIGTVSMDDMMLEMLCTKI
# AHR activator = AHR activators, primary screen, cell-based, luminescence, luciferase reporter, human. Aryl hydrocarbon receptor (Homo sapiens), P35869. AHR-responsive luciferase reporter cells. activation, % at 5 µM. hit rate 2.5% among 320,000. AID 2796, 2010; in the data active means activation above about 47%;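 further: 0% = vehicle wells and 100% = reference agonist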
# ssDAF-12 act = S. stercoralis DAF-12 nuclear receptor activators, primary screen, cell-based, luminescence, HEK293, GRIP1 co-expression, lit1-tk-luc; activation, % at 6.8 µM; hit rate 1% among 370,000; HEK293 ssDAF-12/GRIP1 lit1-tk-luc reporter; % of 3 µM dafachronic acid response;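 active means activation above the mean over all tested compounds plus 3 SD, cut at about 0.9% in these data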;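 further: 0% = DMSO-only wells and 100% = 3 µM delta7-dafachronic acid wells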
# hgDAF12 agonist = H. glycines DAF-12 receptor agonists, primary screen, cell-based, luminescence, HEK293, GAL4 fusion, UAS-luciferase. AID 687014, 2013. activation, % at 6.8 µM. HEK293 GAL4-hgDAF12 UAS-luciferase reporter, agonist luminescence; normalized to butyrate control. hit rate 1.8% among 370,000;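 active means activation above a cutoff set at the mean of all screened compounds plus 3 SD, cut at about 10% in these data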;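 further: 0% = DMSO wells and 100% = sodium butyrate wells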
# * = called active by the depositor; . = no result given.
SMILES,DAX1 inh-1,hcDAF-12 act,DAX1 inh-2,AHR activator,ssDAF-12 act,hgDAF12 agonist
CC(C)OC(=O)n1c(=S)oc2ccccc21,1,-2,1,1,-2,-1
O=c1cc(-c2ccc(F)cc2F)[nH]c2ccccc12,.,.,.,2,.,.
CCCCn1c(-c2nonc2NC(=O)c2ccccc2Cl)nc2ccccc21,1,1,3,.,1,0
O=C(Cc1c(F)cccc1Cl)Nc1cc(S(=O)(=O)N2CCCCC2)ccc1N1CCOCC1,0,-1,5.8*,2,-1,0
COc1ccccc1/C=C1\C(=O)Nc2ccccc21,-1,2,-2,.,-1,0
Cc1ccc(NC(=O)CCC(=O)NNC(=O)COc2ccc([N+](=O)[O-])cc2)cc1C,0,-2,0,53*,0,0
CCOC12NC(=O)CC(=O)N1C(c1ccccc1)=CS2 (centres undefined),0,0,4.5*,-1,-1,4
CCn1c(SCC(=O)NCC2CCCO2)nnc1-c1ccc(Cl)cc1 (centres undefined),0,2,-1,2,-2,0
Cc1ccc2nc(NC(=O)COC(=O)c3ccncc3)sc2c1,2,1,0,13,-1,9
C[C@H]1CN(Cc2ccccc2)C(=O)[C@@H]1CC(=O)Nc1ccccc1,0,-2,3,.,-1,5
COc1ccc(/C(C)=N/Nc2nc3ccccc3n3cnnc23)cc1OC,0,3,.,61*,-1,-2
N#C/C(=C\c1ccc(O)cc1)C(=O)NCc1cccc(Cl)c1,0,-1,2,0,-1,3
C/C(=N\O)c1ccc2c3c([nH]c2c1)CCCC3,0,-1,1,9,-1,11*
Cc1ccc(NC2Sc3ccccc3NC2=O)cc1 (centres undefined),4,5,1,9,1.0*,15*
C#CCn1cccc(C(=O)Nc2ccc(OC)cc2)c1=O,0,1,2,40,-1,5
Cc1ccc(C)c(NC(=S)N(C2CCCCC2)C(C)c2cccnc2)c1 (centres undefined),0,-2,0,0,-1,-5
Cc1ccc(SC(=O)c2c([N+](=O)[O-])c(C)nn2C)cc1,0,0,4.5*,3,-1,-1
CCC(c1nc2ccccc2[nH]1)n1c(-c2cnccn2)nc2ccccc21 (centres undefined),-1,-2,.,.,1,-1
Cc1cc(SCC(=O)c2ccccc2)nc(=O)[nH]1,2,5,2,12,0,6
CCOc1ccc(OCC)c(NC(=O)CCSCCc2ccccn2)c1,0,0,4.3*,4,-1,0
Cc1c(C)c2ccc(OC(C)C(=O)N[C@@H](Cc3c[nH]c4ccccc34)C(=O)O)c(C)c2oc1=O (some centres undefined),1,5.9*,4,8,-1,2
CSc1ccc(CCNS(=O)(=O)c2csc(C(N)=O)c2)cc1,0,0,0,0,-1,0
CC(=O)NC(CCS(C)(=O)=O)C(=O)N1CCc2ccccc21 (centres undefined),0,5.6*,1,20,1.0*,0
O=C(NNC1=Nc2ccccc2SC1)c1ccccc1F,-1,-3,-4,56*,-3,-4
O=C(NN=C1CCCCCCC1)c1ccccn1,3,5,2,3,0,10
SMILES,DAX1 inh-1,hcDAF-12 act,DAX1 inh-2,AHR activator,ssDAF-12 act,hgDAF12 agonist
CSc1nc(-c2ccccc2)nc(N2CCOCC2)c1C(C)=O,1,-1,2,69*,-2,0
COc1cccc(C(=O)NNC(=O)c2ccc3ccccc3c2O)c1,0,4,-1,-1,1.6*,4
Cc1c(C(=O)NCc2cccnc2)oc2ccccc12,0,0,1,24,0,3
O=C(/C=C/c1ccccc1)Nc1cc(S(=O)(=O)N2CCOCC2)ccc1N1CCOCC1,0,-1,4.5*,.,-1,1
Cc1ccc(NC(=O)c2ccc(-n3cccn3)c([N+](=O)[O-])c2)cc1,-1,-3,-1,-2,-1,-1
CCN(CC)c1ccc(C(=O)NNC(=O)CCl)cc1,-2,1,0,7,-1,-1
COC(=O)c1c(C)oc(C)c1S(=O)(=O)NCc1ccc(Cl)cc1Cl,0,-3,0,-1,-1,2
Clc1ccccc1OCc1nnc(-c2ccccc2Br)o1,1,2,1,4,0,10
O=C(NCc1ccccc1)C1CCN(C(=O)NCc2ccccc2)CC1,0,1,1,3,-1,2
CCOc1ccc2cc(S(=O)(=O)N3CCCCC3)ccc2c1,0,2,0,9,-1,-1
COc1cccc(NC(=O)N(C)C[C@H]2Oc3ncc(Br)cc3C(=O)N([C@H](C)CO)C[C@H]2C)c1,0,0,0,.,-1,2
CCC(C)n1c(=N)c(C#N)cc2c(=O)n3ccccc3nc21 (centres undefined),0,-1,0,2,-1,0
COc1ccc(/C=N/Nc2ncnc3c2[nH]c2ccc(C)cc23)c(OC)c1OC,0,1,.,63*,-1,3
CC1CCCCN1C(=O)COC(=O)c1ccc(N2CCCC2=O)cc1 (centres undefined),-1,-1,0,-1,-1,-1
Cc1cc(Nc2ccc(F)c(Cl)c2)n2ncnc2n1,0,-3,4.5*,4,-1,2
COc1ccc(OC)c(Nc2ncnc3sc(-c4ccccc4)cc23)c1,0,-1,1,69*,-1,-1
CN(C)c1nnnn1Cc1ccccc1,-1,-1,1,0,-1,-1
O=C(/C=C/c1c(Cl)nc2ccccn12)N1CCCCC1,2,0,0,59*,-2,1
CCc1cc2cc3c(cc2nc1SCC(=O)N1CCN(C(=O)c2ccco2)CC1)OCO3,-1,-3,-1,18,-2,-1
